A number with no mark means an inactive call. How the calls were made is not given here.

In general, inhibition refers to the share of the control response that was lost under treatment.

The target in the assay is Pantothenate synthetase (Mycobacterium tuberculosis (strain ATCC 25618 / H37Rv)) (UniProt P9WIL5). Put plainly: Recombinant Mtb pantothenate synthetase (PanC) inhibitors, coupled enzyme, confirmatory (AID 375).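 Further: 0% = full reaction with vehicle and 100% = no enzyme background.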 The note with it: coupled enzyme assay; at 10 µM, hits give high values.
Pantothenate synthetase (Mycobacterium tuberculosis (strain ATCC 25618 / H37Rv)), sequence (P9WIL5 whole entry, looked up): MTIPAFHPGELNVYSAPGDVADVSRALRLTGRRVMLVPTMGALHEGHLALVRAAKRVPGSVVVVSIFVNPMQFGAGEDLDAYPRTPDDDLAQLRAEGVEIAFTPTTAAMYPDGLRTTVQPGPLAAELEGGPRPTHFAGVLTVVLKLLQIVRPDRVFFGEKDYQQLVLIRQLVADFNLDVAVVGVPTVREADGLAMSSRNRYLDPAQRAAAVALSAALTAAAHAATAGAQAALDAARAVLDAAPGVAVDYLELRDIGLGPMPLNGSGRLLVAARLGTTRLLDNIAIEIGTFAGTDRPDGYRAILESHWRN
With `CC1Cc2nc(SCC(=O)Nc3ccc4c(c3)OCO4)n(-c3ccc(F)cc3)c(=O)c2S1` (stereo unspecified), the inhibition was 0%.
`O=C(Cn1cnc2c(nnn2Cc2ccccc2)c1=O)c1ccc(Cl)cc1`: the inhibition is 5%.
The result for `O=C(COc1ccc(Cl)cc1)Nc1nc(-c2cccs2)cs1` reads 1%; that for `CC(C)OC(=O)C(CC(=O)O)NCc1ccccc1` (stereo unspecified), 1%; that for `O=C(NCc1ccccc1)C1CCCN(S(=O)(=O)c2cccnc2)C1` (stereo unspecified), 0%.
As to `Cc1c(C(=O)Nc2nnc(C(F)(F)F)s2)oc2ccccc12`, the inhibition is 5%.

(Values after PubChem BioAssay.)
